Measurements published in PubChem BioAssay AID1220 (Sanford-Burnham Center for Chemical Genomics, 2008).
Screen size: about 190,000 compounds; about 1,300 (0.68%) were called active. Cut-off read from the data, not from the text of the source: active = inhibition above about 50%; inactive = the rest. This excerpt belongs to a sample that is enriched for actives.

target: Mannose-6-phosphate isomerase (Homo sapiens) (UniProt P34949); assay: MPI inhibition at elevated mannose 6-phosphate – biochemical, fluorescence intensity, high mannose 6-phosphate, primary screen (AID 1220); conditions: recombinant PMI enzyme, coupled fluorescence intensity; at 20 µM; active compounds read high
Sequence (P34949 whole entry, looked up): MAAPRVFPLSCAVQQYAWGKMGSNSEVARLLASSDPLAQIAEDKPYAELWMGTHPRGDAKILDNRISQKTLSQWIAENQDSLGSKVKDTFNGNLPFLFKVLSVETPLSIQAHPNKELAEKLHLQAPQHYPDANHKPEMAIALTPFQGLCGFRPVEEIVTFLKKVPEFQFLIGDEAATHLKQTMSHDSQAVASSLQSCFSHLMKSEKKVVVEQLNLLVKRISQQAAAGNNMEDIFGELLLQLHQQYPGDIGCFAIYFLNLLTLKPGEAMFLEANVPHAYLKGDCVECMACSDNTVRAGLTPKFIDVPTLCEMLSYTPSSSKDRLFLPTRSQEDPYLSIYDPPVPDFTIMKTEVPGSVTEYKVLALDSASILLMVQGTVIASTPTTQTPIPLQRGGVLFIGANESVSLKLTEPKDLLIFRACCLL

inhibition, inactive:
COc1ccc(CC(=O)NNC(=O)c2cccs2)cc1 -0.3%
COc1ccc(/C=C(/NC(=O)c2ccccc2)C(=O)N/N=C/c2ccc3c(c2)OCO3)cc1OC -10.4%
CC(C)c1onc(C(=O)NCc2cccs2)c1[N+](=O)[O-] -6.7%
C=CCn1c(SCC(=O)Nc2ccc3c(c2)OCO3)nnc1-c1ccccc1 25.6%
CC1CC(N(C(=O)c2ccco2)c2ccccc2)c2ccccc2N1 (configuration not stated) 17.9%
COc1ccc(C(=O)N2CCCC2)cc1S(=O)(=O)N1CCC(C)CC1 5.6%
Cc1nc2ccc(NC(=O)c3cc(S(=O)(=O)N4CCOCC4)ccc3C)cc2s1 5.6%
CN(CC(=O)N1CCCc2c1c(=O)oc1ccc(O)cc21)Cc1ccccc1 3.3%
CC[C@H](C)C(C(=O)N1CCN(C(=O)OC(C)(C)C)CC1)n1cc(C(Cc2ccc(O)cc2)NC(=O)OC(C)(C)C)nn1 (some centres not stated) 6.3%
COc1ccc2c(c1)-c1nc(NC(=O)c3ccco3)sc1CC2 32.9%
CC(=O)NC(Cc1ccccc1)c1ccc2c(c1)OCCCO2 (configuration not stated) 4.4%
COc1cc(C=Nc2cccc(C)c2)c(O)c([N+](=O)[O-])c1 34%
CN(C)c1ccc(C(=S)N2CCN(C(=S)Nc3ccc(Cl)cc3)CC2)cc1 -7.1%
C/C(=N\NC(=O)CNc1cccc(C)c1)c1ccc(Br)s1 14.6%
N#Cc1c(N)n(CCNC(=O)c2ccc(Cl)cc2)c2nc3ccccc3nc12 16.9%
CCOC(=O)C1=C(c2ccccc2)Nc2ncnn2C1c1cc(OC)ccc1OC (configuration not stated) 7.8%
Oc1c(Br)cc(Br)cc1C=Nc1ccc2c(c1)OCO2 48.6%
CN(C)S(=O)(=O)c1cccc(NC(=S)NC2CCCCC2)c1 -2.3%
CC(C)Cc1nnc(NC(=O)CSc2nc(N)cc(=O)[nH]2)s1 -6.4%
COc1ccc2c(c1)OC13CCN(C)CC1C2C(C(=O)c1ccc(F)cc1)C(=O)N3 (configuration not stated) -3.5%
CCOc1cc(NC(=S)NCC2CCCO2)c(OCC)cc1NC(=O)c1ccccc1C (configuration not stated) 5.7%
COC(=O)c1oc2ccccc2c1NC(=O)CN1CCCC1 6.8%
COc1ccc(C2C(C#N)=C(N)N(c3ncn[nH]3)C3=C2C(=O)CCC3)cc1 (configuration not stated) 43.2%
COc1ccccc1-c1nnc(NC(=O)C(C)Sc2nncn2C)s1 (configuration not stated) -2.2%
CC(=O)NCC(=O)N(C)C(C(=O)Nc1ccc2c(c1)OCCO2)c1ccc(C)cc1 (configuration not stated) 5.2%
O=C(CSc1nc2ccccc2c(=O)n1-c1ccccc1)N1CCc2ccccc2C1 8%
COc1ccc(CCN(C)CCCN2CC(c3ccccc3)CC2=O)cc1OC (configuration not stated) -9.7%
O=C(COC(=O)c1ccccc1)Nc1cc(Cl)ccc1Oc1ccccc1 0.2%
COc1ccc2c(c1)CC/C(=C/c1ccncc1)C2=O 11.5%
CCOC(=O)c1cc(CC)sc1NC(=O)CC1Sc2ccc(C(F)(F)F)cc2NC1=O (configuration not stated) -5.2%
CCOC(=O)Cn1c2ccc(C)cc2c2nc(C)sc21 26.1%
CCOc1ccc(S(=O)(=O)N(CC(=O)NC2CCCCC2C)Cc2ccco2)cc1 (configuration not stated) 3.3%
CCCCNC(=O)N(C)c1nc2ccccc2s1 -3.1%
COc1ccc(N)cc1-n1cnnn1 -5.6%
COc1ccc(Nc2nc(N)nc(CSc3nncn3C)n2)cc1 4.9%
O=C(CCCN1C(=O)c2cccc3cccc(c23)C1=O)N1CCN(c2ncccn2)CC1 10.1%
O=C(N/N=C/C(Br)=C/c1ccccc1)C1CC1 14.3%
Cc1ccc(N2C(N)=C(C#N)C(c3cccs3)C3=C2CC(C)(C)CC3=O)cc1 (configuration not stated) 8.2%
Cc1ccc(-c2cc(C(=O)O)n(-c3ccc(S(N)(=O)=O)cc3)n2)cc1 -17.2%
O=C(O)C1CCCCC1C(=O)Nc1ccccc1Cl (configuration not stated) -0.8%
CNC[C@H](O)c1cccc(O)c1 -2.7%
O=C(/C=C/c1ccc(-c2ccccc2[N+](=O)[O-])o1)c1ccc(F)cc1 34.1%
COc1ccc(-n2c(C(C)(C)C)csc2=Nc2c(C)n(C)n(-c3ccccc3)c2=O)cc1 5.7%
CCOC(=O)C(NC(=O)NC1CCCCC1)(c1ccccc1)C(F)(F)F (configuration not stated) -5.1%
CCOc1cc(/C=C2/N=C(C)C(C(=O)OC)=C2O)ccc1O 31.3%
C=CCn1c(N)c(C(=O)Nc2ccccc2)c2nc3ccccc3nc21 13.4%
COc1cc(N2CCCC2)c(OC)cc1/C=C(/C#N)c1ccc(Br)cc1 13.6%
COc1ccc(CN2CCN(S(=O)(=O)c3ccc(NC(C)=O)cc3)CC2)cc1OC -2.1%
Cc1ccccc1C(=O)NC1CCN(Cc2nnnn2Cc2ccc(F)cc2)CC1 4.6%
Cc1nc(C#N)c(N/N=C/c2cccc(Cl)c2)o1 12.6%

inhibition, active:
O=c1c2c([N+](=O)[O-])cc([N+](=O)[O-])cc2sn1-c1ccc(Br)cc1 104%
CCOc1ccccc1CNc1ccc(O)cc1 59.4%
COCc1ccc(CN2CCc3c([nH]c4ccccc34)C2CC(C)C)o1 (configuration not stated) 52%
C/C(CCc1ccco1)=N\NC(=O)CNc1cccc2ccccc12 56%
CN(C)c1cc2c(c(N(C)C)c1)C(=O)c1ccccc1C2=O 50.3%
COC(=O)c1cccc(NC(=S)N2CCOCC2)c1 52.1%
CCCCn1c(=O)[nH]c2nc3cc(N)ccc3nc2c1=O 52.5%
N#CC1=C2SCN(Cc3ccco3)CN2C(=O)CC1c1ccc(Cl)cc1 (configuration not stated) 53.5%
Cc1c(Nc2cc(N3CCCCCC3)c3nonc3c2[N+](=O)[O-])c(=O)n(-c2ccccc2)n1C 51.5%
COC(=O)CN(C)C(=O)CC1C(=O)NCCN1CC(C)(C)C (configuration not stated) 56.5%
Cc1ccc(N=Cc2cc(Cl)cc(Cl)c2O)nc1 58.6%
COC(=O)c1ccc(C(=O)Nc2ccc(N)cc2N)cc1 50.3%
